High-throughput results as filed in PubChem.
Shn3 3UTR inh = inhibitors of Schnurri-3 3'UTR reporter in osteoblasts. AID 588674. Clone20 osteoblast Shn3 3'UTR firefly luciferase, 24 h. inhibition, % at 12.5 µM. hit rate 0.52% among 360,000;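 active means mean inhibition of at least 75% with every replicate also reaching 75%; inconclusive means mean inhibition at least 75% but some replicate below; inactive means mean inhibition below 75%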;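 further: 0% = median of neutral control wells and 100% = pilot-screen positive control compound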
KKLEB cytotox = reduces viability of KKLEB cystic fibrosis airway cells | KKLEB CF airway cells viability, ATPlite luminescence, overnight; active compounds read low; cells stimulated with P. aeruginosa culture filtrate | activity change (cytotoxicity), % at 5 µM | hit rate 0.36% among 360,000 | AID 602141;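 active means corrected activity change at or below -50% at 5 µM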
CF NFkB block = inhibitors of cystic fibrosis induced NF-kB. KKLEB NF-kB-GFP reporter, PAF-induced, GFP fluorescence overnight. inhibition, % at 5 µM. hit rate 0.86% among 360,000. AID 588850;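 active means at least 50% inhibition at 5 µM, scaled per plate between neutral and stimulator controls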;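 further: PAF is a Pseudomonas aeruginosa culture filtrate used as stimulus; plate controls were PAF-stimulated DMSO wells for no effect and unstimulated DMSO wells for full effect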
Peg3 promoter = reduces Peg3 promoter-driven luciferase expression in HeLa | HeLa PEG-Prom luciferase reporter, luminescence, overnight | AID 588405 | hit rate 1.7% among 360,000 | inhibition, % at 20 µM;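 active means inhibition of at least 50% at 20 µM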
HIF-2a inh = inhibitors of HIF-2a. hit rate 0.72% among 360,000. 786-0 RCC cells HIF-2a reporter, luciferase luminescence, overnight. inhibition, % at 18.8 µM;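 active means inhibition of the luminescence signal of 40% or more relative to plate controls, in a single-dose primary screen at 18.75 µM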
TRPM1 prom inh = inhibitors of MITF-driven TRPM1 promoter in melanoma cells; hit rate 0.83% among 330,000; inhibition, % at 12.5 µM; SK-MEL-5 TRPM1 promoter luciferase, 24 h;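 active means mean inhibition across replicates of 60% or more, whatever share of single replicates reaches that level; inconclusive means some that reach 60%, reason not given; inactive means mean inhibition across replicates below 60%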
Numbers without * were called inactive; ? = inconclusive; . = no result given. Shown are actives, neighbours in structure and some others; about 2.7% of the full set was active somewhere.

SMILES | Shn3 3UTR inh | KKLEB cytotox | CF NFkB block | Peg3 promoter | HIF-2a inh | TRPM1 prom inh
COC(=O)C1=C(C(=O)OC)[C@@H]2N(C)c3ccc(OC)cc3[C@@]23C[C@@H](C(=O)OC)N(C(=O)c2cccs2)C3=N1 | 0.0 | 0.1 | 54.4* | 19.4 | 5.5 | 8.8
Cc1c(C(=O)Nc2c(F)cc(F)cc2Br)sc2ncn(CC(=O)N3CCCC3)c(=O)c12 | -1.0 | 7.1 | -4.8 | -1.6 | 3.9 | 10.5
COc1cccc(N2CCN(C(=O)c3cccc(NC4=NC5CS(=O)(=O)CC5S4)c3)CC2)c1 (configuration not stated) | -23.9 | 6.4 | -6.6 | 19.8 | 9.9 | 5.0
O=C(Nc1nc(-c2ccccn2)cs1)c1ccc(Br)s1 | 93.2* | -1.3 | 9.1 | -67.7 | -210.2 | 21.6
CC(=O)Oc1ccccc1-c1nc(/C=C/c2ccccc2)no1 | -45.1 | 4.7 | -8.7 | -288.9 | -182.9 | -59.7
Nc1nc(=S)c2ncn(C3OC(CO)C(O)C3O)c2[nH]1 (configuration not stated) | -32.6 | -1.7 | -9.2 | 29.0 | 11.0 | 10.1
COc1ccc(C(C)=O)cc1COC(=O)C1CC(=O)N(Cc2ccccc2)C1 (configuration not stated) | 7.1 | 7.6 | -7.7 | 8.2 | 4.0 | 13.4
Cc1ccc(CN2CC(C(=O)N3CC=C(c4ccccc4)CC3)CC2=O)cc1 (configuration not stated) | 23.4 | 3.4 | -10.0 | 4.0 | 4.3 | 2.6
Cc1cccc(C)c1NC(=O)C1(C)CN(S(C)(=O)=O)CC(=O)N1Cc1cccs1 (configuration not stated) | . | . | . | . | -5.5 | .
Cc1ccc(NC(=O)CCc2c(C)nn(-c3ccc(N4CCCCC4)nn3)c2C)cc1 | -25.5 | 1.0 | -9.9 | 77.3* | -236.6 | -30.8
COC(=O)C1=C(C(=O)OC)[C@@H]2N(Cc3ccccc3)c3ccccc3[C@@]23C[C@@H](C(=O)OC)N(C(=O)c2cc(C)oc2C)C3=N1 | -1.0 | -23.9 | 46.1 | 55.0* | 5.3 | -1.1
Cn1c2ccccc2c(=O)c2c(=O)n(C3CCCCC3)c(-c3ccco3)nc21 | 1.8 | 1.0 | -20.3 | 0.5 | -1.8 | 70.4*
CCN(CC)C(=O)CSc1nnc(-c2ccccn2)n1-c1ccccc1OC | -10.9 | 6.8 | -8.8 | 17.6 | 16.7 | 5.8
Cc1ccc(S(=O)(=O)N2CCN(C(=O)CSc3ccccn3)CC2)c(C)c1 | 10.3 | -2.6 | 4.9 | -13.8 | 8.8 | -12.6
Cc1cccc2cc(C#N)c(SCC(=O)N3CC(=O)Nc4ccccc43)nc12 | 28.1 | 10.3 | -0.7 | 21.2 | 25.4 | 64.7*
COc1ccc(/C=C/C(=O)Nc2ccc(OC)nc2)cc1 | -7.9 | 1.8 | 11.0 | -96.5 | -99.3 | -6.9
COc1cc2nc(Nc3ccc(F)cc3)nc(N)c2cc1OC | 12.5 | -12.9 | -47.2 | -24.1 | -42.9 | -23.6
COc1ccc([C@H]2C[C@@H](O)[C@H](n3cc(COC(=O)c4ccccc4)nn3)CN2CC2CCCCC2)cc1 | -17.4 | 7.7 | -26.9 | 52.2* | -14.7 | .
NC(c1csc(NC(=O)Nc2ccccc2Cl)n1)C1CCCCC1 (configuration not stated) | 28.6 | -12.7 | 13.8 | 94.9* | -18.4 | .
CC(C)CN(C(=O)CSc1nc(N)cc(N)n1)C1CCS(=O)(=O)C1 (configuration not stated) | -2.9 | -8.9 | 26.8 | 8.9 | 6.6 | 1.1
Cc1ccc2nc(N/N=C\c3ccc([N+](=O)[O-])o3)nc(-c3ccccc3)c2c1 | -5.5 | 14.3 | -26.7 | 2.6 | -44.1 | 34.4
COc1cc2c(c(OC)c1OC)-c1ccc(OC)c(=O)cc1[C@@H](NC(C)=O)CC2 | -0.7 | 16.4 | 41.7 | -19.2 | 11.7 | 39.9
CC(=O)Oc1ccc(C(=O)Nc2cccc3c2CCCC3)cc1 | 9.3 | 2.1 | 10.0 | 16.6 | -6.6 | -3.0
Cn1c(NCC(O)c2ccccc2)nc2c1c(=O)n(Cc1ccc(Cl)c(Cl)c1)c(=O)n2C (configuration not stated) | . | -4.4 | 4.0 | 53.4* | 31.5 | 11.1
CN1C(=O)C(C)(C)c2cc(S(=O)(=O)N3CCC(C(=O)NCc4ccccc4Cl)CC3)ccc21 | -9.7 | 29.7 | -13.9 | -4.8 | 13.7 | 3.2
CCc1ccc(S(=O)(=O)/N=C2\C=C(Nc3ccc(C(=O)O)cc3)C(=O)c3ccccc32)cc1 | -14.4 | -31.3 | 90.3* | 15.0 | 10.5 | 16.4
Cc1ccc(N(C)S(=O)(=O)c2cc3c(cc2C)NC(=O)CO3)cc1 | 10.1 | 7.8 | -12.5 | -0.7 | -1.3 | .
Oc1ccc(N=Nc2ccc3ccccc3c2)cc1 | -112.5 | -1.1 | -12.9 | -330.3 | -297.4 | -31.4
Cc1ccc(S(=O)(=O)Nc2ccccc2-c2ccccc2NS(=O)(=O)c2ccc(C)cc2)cc1 | -3.9 | 14.3 | 30.6 | 33.4 | 12.7 | 6.8
Cn1c(N)c(C(=O)CSc2nc3ccccc3c(=O)n2Cc2ccccc2)c(=O)n(C)c1=O | 7.8 | -72.2* | 87.5* | 33.0 | 4.1 | 17.9
